Experiment [1] can be described thus: qHTS assay to test for compound auto fluorescence at 535 nm (green) in HEK293 cells (AID 720680; note: % is set by controls: 0 for no effect and ±100 for the full control effect). (In general: In qHTS, concentration-response curves come from the screen itself.)
Experiment [2] in a line: qHTS assay to test for compound auto fluorescence at 460 nm (blue) in HEK293 cell free culture (AID 720681). Note: % is set by controls: 0 for no effect and ±100 for the full control effect. A digest of the protocol:
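Blue fluorescence (Ex 405/Em 460 nm, triamterene-equivalent) was read immediately after pin transfer of compound or DMSO into medium (DMEM, 10% FBS) without cells.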

Experiment [3] is described as follows: qHTS assay to test for compound auto fluorescence at 535 nm (green) in HEK293 cell free culture (AID 720682). Note: % is set by controls: 0 for no effect and ±100 for the full control effect. Summed up: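 Cell-free medium (DMEM, 10% FBS) receives compound or DMSO by pintool. Plate read directly at Ex 485/Em 535 nm. Signal converted to fluorescein equivalency.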
A short description of experiment [4]: qHTS assay to test for compound auto fluorescence at 590 nm (red) in HEK293 cell free culture (AID 720683). Note: % is set by controls: 0 for no effect and ±100 for the full control effect. A digest of the protocol:
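Red-channel autofluorescence of compounds in culture medium (DMEM, 10% FBS), no cells, measured at 540/590 nm. Rose Bengal sodium is the reference fluorophore for equivalence.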

A short description of experiment [5]: qHTS assay to test for compound auto fluorescence at 590 nm (red) in HepG2 cell free culture (AID 720684). Note: % is set by controls: 0 for no effect and ±100 for the full control effect. A digest of the protocol: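 Cell-free; medium MEM + 10% FBS; compound or DMSO added by pintool; read Ex 540/Em 590 nm; Rose Bengal sodium as red reference fluorophore.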
Experiment [6] can be described thus: qHTS assay to test for compound auto fluorescence at 460 nm (blue) in HepG2 cell free culture (AID 720685). Note: % is set by controls: 0 for no effect and ±100 for the full control effect. Summed up: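 Cell-free plates of MEM plus 10% FBS received 23 nL compound or DMSO vehicle; blue-channel (405/460 nm) intensity scored against triamterene as reference fluorophore.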
A short description of experiment [7]: qHTS assay to test for compound auto fluorescence at 535 nm (green) in HepG2 cell free culture (AID 720686). Note: % is set by controls: 0 for no effect and ±100 for the full control effect.
A short description of experiment [8]: qHTS assay to test for compound auto fluorescence at 460 nm (blue) in HepG2 cells (AID 720687). Note: % is set by controls: 0 for no effect and ±100 for the full control effect. A digest of the protocol: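 Blue-channel autofluorescence (Ex/Em 405/460 nm, triamterene-equivalent) was measured after 1 hr compound exposure at 37 C, 5% CO2. Cells were HepG2, plated overnight at 37 C in MEM plus 10% FBS.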
Experiment [9] in a line: qHTS assay to identify small molecule antagonists of the glucocorticoid receptor (GR) signaling pathway - cell viability counter screen (AID 720693). Note: nearly all actives have a fitted effect of over 55% in size. Note: potency is the fitted concentration of half-maximal effect.
A short description of experiment [10]: qHTS assay for identifying genotoxic compounds that show differential cytotoxicity against isogenic chicken DT40 cell lines with known DNA damage response pathways - wild type cell line (AID 743012). Note: potency is the fitted concentration of half-maximal effect; nearly all actives have a fitted effect of over 60% in size. A digest of the protocol:
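Viability of DNA repair-proficient chicken DT40 cells was assessed by CellTiter-Glo luminescence following 40 h compound exposure at 37 C/5% CO2.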

A short description of experiment [11]: qHTS assay for identifying genotoxic compounds that show differential cytotoxicity against isogenic chicken DT40 cell lines with known DNA damage response pathways - Rad54/Ku70 mutant cell line (AID 743015). Note: potency is the fitted concentration of half-maximal effect; nearly all actives have a fitted effect of over 60% in size.
The nature of experiment [12]: qHTS assay to identify small molecule antagonists of the androgen receptor (AR) signaling pathway - cell viability counter screen (AID 743033; note: nearly all actives have a fitted effect of over 45% in size; note: potency is the fitted concentration of half-maximal effect).
For experiment [13], the target named is Androgen receptor (Homo sapiens) (UniProt P10275). The experiment is described as follows: qHTS assay to identify small molecule antagonists of the androgen receptor (AR) signaling pathway (AID 743035; active = well fitted inhibition curve with a large enough effect in the signal ratio in the repeat runs, not every such curve was filed as active; the % refers to the signal ratio; note: potency is the fitted concentration of half-maximal effect). A digest of the protocol: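 Reporter HEK293 cells were exposed to compounds and R1881 overnight (16 h, 37C); beta-lactamase activity was then quantified by FRET fluorescence.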

The nature of experiment [14]: qHTS assay to identify small molecule antagonists of the androgen receptor (AR) signaling pathway using the MDA cell line - cell viability counter screen (AID 743041; note: nearly all actives have a fitted effect of over 45% in size; note: potency is the fitted concentration of half-maximal effect). A digest of the protocol:
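Viability read by CellTiter-Fluor fluorescence in the same wells as the antagonist screen, added after 15.5 h of a 16 h, 37C exposure. Human breast carcinoma MDA-kb2 AR-luc cells, compounds co-dosed with agonist R1881.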

In experiment [15] the target is Androgen receptor (Homo sapiens) (UniProt P10275). In words: qHTS assay to identify small molecule antagonists of the androgen receptor (AR) signaling pathway using the MDA cell line (AID 743042; note: nearly all actives have a fitted effect of over 55% in size; note: potency is the fitted concentration of half-maximal effect). Summed up: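 Antagonist mode: compounds plus R1881 agonist added to MDA-kb2 AR-luc cells, incubated 16 h at 37C. Luciferase reporter luminescence quantified, with multiplexed CellTiter-Fluor readout for cell viability.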

Experiment [16] is described as follows: qHTS assay to identify small molecule antagonists of the thyroid receptor (TR) signaling pathway - cell viability counter screen (AID 743064). Note: nearly all actives have a fitted effect of over 50% in size. Note: potency is the fitted concentration of half-maximal effect. Summed up: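 GH3.TRE-Luc cells, 4 h pre-plating; cpd + T3 1 nM final; 37 °C 23.5 h; CellTiter-Fluor 30 min; fluorescence read.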
Experiment [17] deals with Glucocorticoid receptor (Homo sapiens) (UniProt P04150). In words: qHTS assay to identify small molecule antagonists of the glucocorticoid receptor (GR) signaling pathway (AID 720692; active = well fitted inhibition curve with a large enough effect in the signal ratio in the repeat runs, not every such curve was filed as active; the % refers to the signal ratio; note: potency is the fitted concentration of half-maximal effect). Summed up: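 In a 1536-well cell format, compounds were added 4 h after seeding GR-bla HeLa cells, together with dexamethasone at 5 nM final; reporter activity was measured by FRET-substrate fluorescence following 18 h at 37 C.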

The nature of experiment [18]: qHTS assay for identifying genotoxic compounds that show differential cytotoxicity against isogenic chicken DT40 cell lines with known DNA damage response pathways - Rev3 mutant cell line (AID 743014). Note: potency is the fitted concentration of half-maximal effect; nearly all actives have a fitted effect of over 55% in size.
The target of experiment [19] is Androgen receptor (Homo sapiens) (UniProt P10275). In words: qHTS assay to identify small molecule agonists of the androgen receptor (AR) signaling pathway (AID 743036; active = well fitted activation curve with a large enough effect in the signal ratio in the repeat runs, with a control signal flat, not every such curve was filed as active; the % refers to the signal ratio; note: % is set by controls: 0 for no effect and ±100 for the full control effect). A digest of the protocol: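 AR-bla HEK293 cells, 2,000/well; 4 h preincubation 37C/5% CO2; compound (DMSO) 16 h at 37C; LiveBLAzer B/G FRET substrate 2 h RT; fluorescence intensity read-out.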
The target of experiment [20] is Glucocorticoid receptor (Homo sapiens) (UniProt P04150). In words: qHTS assay to identify small molecule agonists of the glucocorticoid receptor (GR) signaling pathway (AID 720691; active = well fitted activation curve with a large enough effect in the signal ratio in the repeat runs, not every such curve was filed as active; the % refers to the signal ratio; note: % is set by controls: 0 for no effect and ±100 for the full control effect). Summed up:
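Compounds in DMSO, alongside positive controls, were added to GR-bla HeLa reporter cells and incubated 18 h at 37 C; GRE-driven beta-lactamase was detected by fluorescence after 2 h with FRET substrate at room temperature.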

Values joined by “and” are separate entries in the source; they are usually repeats but may differ in a detail not shown here. Equal values may be shown once. Results filed as inconclusive are left out. Active and inactive are the calls of the source. Unless noted, calls come from the whole dose curve; as a rule, active = well fitted curve in the direction sought with a large enough effect in the repeat runs; inconclusive = weak or mixed curves; inactive = no such curve, though single readings can be large; an effect the other way counts as inactive or inconclusive.

Glucocorticoid receptor (Homo sapiens), sequence (P04150 whole entry, looked up): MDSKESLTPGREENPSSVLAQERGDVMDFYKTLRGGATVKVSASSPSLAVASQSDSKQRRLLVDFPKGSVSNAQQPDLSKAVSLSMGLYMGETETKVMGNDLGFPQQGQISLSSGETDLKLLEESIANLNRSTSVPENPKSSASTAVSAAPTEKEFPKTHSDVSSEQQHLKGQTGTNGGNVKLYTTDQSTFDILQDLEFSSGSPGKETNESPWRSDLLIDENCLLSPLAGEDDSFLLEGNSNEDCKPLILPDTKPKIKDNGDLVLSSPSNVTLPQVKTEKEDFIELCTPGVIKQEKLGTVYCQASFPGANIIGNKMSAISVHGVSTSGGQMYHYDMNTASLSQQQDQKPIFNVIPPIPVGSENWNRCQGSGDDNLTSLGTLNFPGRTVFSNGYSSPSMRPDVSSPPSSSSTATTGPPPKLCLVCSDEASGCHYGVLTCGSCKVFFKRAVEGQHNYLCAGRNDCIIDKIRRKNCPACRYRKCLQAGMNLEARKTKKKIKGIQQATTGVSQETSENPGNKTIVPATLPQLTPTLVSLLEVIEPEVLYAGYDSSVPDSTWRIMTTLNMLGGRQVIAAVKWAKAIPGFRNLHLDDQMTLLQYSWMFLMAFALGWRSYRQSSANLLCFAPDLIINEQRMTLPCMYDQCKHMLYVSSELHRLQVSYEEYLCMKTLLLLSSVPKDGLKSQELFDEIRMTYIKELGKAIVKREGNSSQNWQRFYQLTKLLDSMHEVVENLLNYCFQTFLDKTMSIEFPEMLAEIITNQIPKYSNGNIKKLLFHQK
Androgen receptor (Homo sapiens), sequence (P10275 whole entry, looked up): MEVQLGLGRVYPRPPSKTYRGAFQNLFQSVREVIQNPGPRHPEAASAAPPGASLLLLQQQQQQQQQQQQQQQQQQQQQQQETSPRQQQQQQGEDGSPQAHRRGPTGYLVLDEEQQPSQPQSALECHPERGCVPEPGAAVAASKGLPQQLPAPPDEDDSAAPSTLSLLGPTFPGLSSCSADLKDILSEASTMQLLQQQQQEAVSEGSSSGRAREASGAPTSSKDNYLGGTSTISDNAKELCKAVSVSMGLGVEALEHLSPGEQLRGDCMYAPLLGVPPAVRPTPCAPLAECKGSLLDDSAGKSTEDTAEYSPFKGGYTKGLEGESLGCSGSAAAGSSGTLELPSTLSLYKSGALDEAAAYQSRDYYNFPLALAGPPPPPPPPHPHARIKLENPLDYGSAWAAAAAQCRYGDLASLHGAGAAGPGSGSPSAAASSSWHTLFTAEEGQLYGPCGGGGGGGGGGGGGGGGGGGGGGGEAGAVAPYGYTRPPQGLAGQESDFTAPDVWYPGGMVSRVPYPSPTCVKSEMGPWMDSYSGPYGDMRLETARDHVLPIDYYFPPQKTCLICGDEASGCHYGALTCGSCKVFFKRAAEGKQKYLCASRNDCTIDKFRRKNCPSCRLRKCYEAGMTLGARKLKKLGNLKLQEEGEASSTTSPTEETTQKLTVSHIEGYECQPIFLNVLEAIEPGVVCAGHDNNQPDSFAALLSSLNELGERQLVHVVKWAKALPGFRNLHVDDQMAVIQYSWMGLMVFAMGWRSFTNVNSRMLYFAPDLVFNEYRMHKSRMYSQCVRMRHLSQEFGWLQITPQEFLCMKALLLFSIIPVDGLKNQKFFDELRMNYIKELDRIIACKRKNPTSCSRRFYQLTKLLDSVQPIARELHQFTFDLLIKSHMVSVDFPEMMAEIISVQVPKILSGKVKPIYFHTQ

Regarding `CCCCCCCCCCCCc1ccccc1O`, the Potency entry in experiment [1], in [2], in experiment [3], in [6], in [7] and in experiment [8] was “inactive” in each case. For the same compound, in experiment [14], the Potency result was “inactive”. In addition, the compound was called inactive in experiment [4] and in experiment [5]. For the same compound, the Potency is 21.6 µM (active) and 21.9 µM (active) in [9]; 12 µM (active) and 30.6 µM (active) in experiment [10]; 12 µM (active) and 27.3 µM (active) in experiment [11]; 24.2 µM (active) and 38.9 µM (active) in experiment [12]; 21.6 µM (active) in experiment [13]; 54.5 µM (active) in experiment [15]. Further, the Potency in experiment [16] was 13.7 µM (active).

Turning to `CC(C)CCOC(=O)c1ccc(N(C)C)cc1`, the Potency entry in experiment [1], in experiment [2], in experiment [3], in experiment [6], in experiment [7] and in experiment [8] was “inactive” each time. Moreover, the Potency entry in [9], in [12] and in experiment [16] was “inactive” throughout. In addition, the compound was called inactive in experiment [4] and in [5].

Consider `Nc1nc(=S)c2[nH]cnc2[nH]1`, for which the Potency entry in [1], in experiment [2], in experiment [3], in experiment [6], in experiment [7] and in [8] was “inactive” each time. Besides, the Potency result in experiment [19], in experiment [15] and in [16] was “inactive” in each case. Besides, the outcome in experiment [4] and in experiment [5] was inactive. Further, the Potency was 23.9 µM (active) and 30.1 µM (active) and 43.6 µM (active) in experiment [17]; 1.88 µM (active) and 1.33 µM (active) and 686 nM (active) in [18]; 1.33 µM (active) [middle of 4 runs] in [11]; 26.8 µM (active) and 1.95 µM (active) in experiment [12]; 16.9 µM (active) and 10.7 µM (active) and 6.92 µM (active) in experiment [13].

For the compound `Cc1c(O)cccc1C(=O)N[C@@H](CSc1ccccc1)[C@H](O)CN1C[C@H]2CCCC[C@H]2C[C@H]1C(=O)NC(C)(C)C`, the Potency entry in [1], in [2], in [3], in experiment [6], in [7] and in experiment [8] was “inactive” throughout. The call in experiment [4] and in experiment [5] was inactive. Besides, the Potency was 11.9 µM (active) and 29.8 µM (active) in [10]; 13.3 µM (active) and 23.7 µM (active) in experiment [18]; 13.3 µM (active) and 18.8 µM (active) in experiment [11]; 19 µM (active) and 16.9 µM (active) in experiment [12]; 10.7 µM (active) and 6.74 µM (active) in experiment [13]; 27.8 µM (active) and 59.5 µM (active) in [14]. For the same compound, the Potency was 26.6 µM (active) and 29.8 µM (active) in experiment [15]; 5.31 µM (active) and 2.11 µM (active) in experiment [16].

On to `Cc1cc(OCCOCC[N+](C)(C)Cc2ccccc2)ccc1C(C)(C)CC(C)(C)C`, for which the Potency entry in experiment [1], in [2], in [3], in [6], in experiment [7] and in [8] was “inactive” each time. Further, the compound was classed as inactive in experiment [4] and in [5]. Moreover, the Potency was 21.3 µM (active) and 17.3 µM (active) in experiment [9]; 841 nM (active) and 1.21 µM (active) in experiment [10]; 1.06 µM (active) and 765 nM (active) in experiment [11]; 16.9 µM (active) and 15.4 µM (active) in experiment [12]; 18.8 µM (active) and 12.1 µM (active) in experiment [15]; 10.6 µM (active) and 12.1 µM (active) in experiment [16].

On to `CCN(CC)C(=S)SSC(=S)N(CC)CC`, for which the Potency result in experiment [1], in [2], in experiment [3], in [6], in [7] and in experiment [20] was “inactive” each time. Also, the Potency result in experiment [17], in [9] and in experiment [19] was “inactive” throughout. Also, the result in experiment [4] and in experiment [5] was inactive. Also, the Potency in experiment [10] was 106 nM (active) and 96.9 nM (active) and 19.8 nM (active); in experiment [18] it was 119 nM (active) and 96.9 nM (active) and 38.4 nM (active); in experiment [11], 106 nM (active) and 96.9 nM (active) and 68.6 nM (active); in [12], 425 nM (active) and 138 nM (active) and 100 nM (active); in experiment [13] it was 0.123 µM (active); in experiment [14] it was 376 nM (active) and 243 nM (active) and 222 nM (active). Also, the Potency was 266 nM (active) and 217 nM (active) and 140 nM (active) in experiment [15]; 34.2 µM (active) in experiment [16].

The values are drawn from PubChem BioAssay (Tox21).
